Reference: PubChem BioAssay AID1159580 (chemical genetic matrix, 2015)
In all, about 5,500 compounds went through this assay and about 2,000 (36%) were called active. Inconclusive results (about 18%) are left out. Cut-off read from the data, not from the text of the source: active = normalized growth mostly below about 0.91 (no sharp cut-off); inconclusive = no clear call, values can overlap the other calls; inactive = mostly above about 0.92. The list shows a part of the results.

Experiment: chemical genetic growth profiling, strain panel (AID 1159580);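 note: tested at 20 µM; growth read once vehicle control cultures reached saturation at 30 °C; 1 = growth at the plate median or of vehicle wells; lower values mean less growth of the strain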
Details: growth OD

Measured: normalized growth

O=C(/C=C/C=C/c1ccc2c(c1)OCO2)N1CCCCC1
active: S. cerevisiae deletion strains, locus YKR001C, strain vps1, active compounds read low 0.796 | S. cerevisiae deletion strains, locus YLR221C, strain rsa3, active compounds read low 0.9 | S. cerevisiae deletion strains, locus YLR262C, strain YPT6 (second series), active compounds read low 0.71 | S. cerevisiae deletion strains, locus YLR268W, strain sec22, active compounds read low 0.807 | S. cerevisiae deletion strains, locus YLR320W, strain mms22, active compounds read low 0.808 | S. cerevisiae deletion strains, locus YLR342W, strain FKS1 (second series), active compounds read low 0.781 | S. cerevisiae deletion strains, locus YLR342W, strain FKS1, active compounds read low 0.851 | S. cerevisiae deletion strains, locus YLR418C, strain cdc73, active compounds read low 0.701 | S. cerevisiae deletion strains, locus YNL071W, strain lat1, active compounds read low 0.674 | S. cerevisiae deletion strains, locus YNL307C, strain MCK1, active compounds read low 0.729 | S. cerevisiae deletion strains, locus YOR184W, strain ser1, active compounds read low 0.753 | S. cerevisiae deletion strains, locus YOR270C, strain vph1, active compounds read low 0.633 | S. cerevisiae deletion strains, locus YPL051W, strain arl3, active compounds read low 0.896 | S. cerevisiae deletion strains, locus YPR163C, strain tif3, active compounds read low 0.856
inactive: S. cerevisiae deletion strains, locus YJR075W, strain HOC1, active compounds read low 0.9 | S. cerevisiae deletion strains, locus YKL009W, strain mrt4, active compounds read low 0.886 | S. cerevisiae deletion strains, locus YKL068W, active compounds read low 0.966 | S. cerevisiae deletion strains, locus YKL085W, strain MDH1 (second series), active compounds read low 0.953 | S. cerevisiae deletion strains, locus YKL085W, strain MDH1, active compounds read low 0.953 | S. cerevisiae deletion strains, locus YKL160W, strain elf1, active compounds read low 0.919 | S. cerevisiae deletion strains, locus YKL190W, strain CNB1, active compounds read low 0.974 | S. cerevisiae deletion strains, locus YKR026C, strain gcn3, active compounds read low 0.992 | S. cerevisiae deletion strains, locus YKR091W, strain srl3, active compounds read low 0.977 | S. cerevisiae deletion strains, locus YLL001W, strain dnm1, active compounds read low 0.935 | S. cerevisiae deletion strains, locus YLL026W, active compounds read low 0.956 | S. cerevisiae deletion strains, locus YLL041C, strain sdh2, active compounds read low 0.964 | S. cerevisiae deletion strains, locus YLR027C, strain aat2, active compounds read low 0.945 | S. cerevisiae deletion strains, locus YLR039C, strain RIC1, active compounds read low 0.72 | S. cerevisiae deletion strains, locus YLR058C, strain SHM2, active compounds read low 0.968 | S. cerevisiae deletion strains, locus YLR102C, strain apc9, active compounds read low 0.94 | S. cerevisiae deletion strains, locus YLR113W, strain HOG1, active compounds read low 0.973 | S. cerevisiae deletion strains, locus YLR258W, strain gsy2, active compounds read low 0.92 | S. cerevisiae deletion strains, locus YLR262C, strain YPT6, active compounds read low 0.785 | S. cerevisiae deletion strains, locus YLR330W, strain CHS5, active compounds read low 0.969 | S. cerevisiae deletion strains, locus YLR357W, strain rsc2, active compounds read low 1.08 | S. cerevisiae deletion strains, locus YLR370C, strain arc18, active compounds read low 0.952 | S. cerevisiae deletion strains, locus YLR371W, strain rom2, active compounds read low 0.959 | S. cerevisiae deletion strains, locus YLR384C, strain iki3, active compounds read low 0.976 | S. cerevisiae deletion strains, locus YML016C, strain PPZ1, active compounds read low 0.961 | S. cerevisiae deletion strains, locus YML032C, strain rad52, active compounds read low 0.914 | S. cerevisiae deletion strains, locus YML120C, strain ndi1, active compounds read low 0.932 | S. cerevisiae deletion strains, locus YML124C, strain tub3, active compounds read low 0.945 | S. cerevisiae deletion strains, locus YMR058W, strain fet3, active compounds read low 0.93 | S. cerevisiae deletion strains, locus YMR078C, strain ctf18, active compounds read low 0.932 | S. cerevisiae deletion strains, locus YMR125W, strain sto1, active compounds read low 0.961 | S. cerevisiae deletion strains, locus YMR129W, active compounds read low 0.959 | S. cerevisiae deletion strains, locus YMR205C, strain PFK2, active compounds read low 0.892 | S. cerevisiae deletion strains, locus YMR223W, strain ubp8, active compounds read low 0.91 | S. cerevisiae deletion strains, locus YMR231W, strain pep5, active compounds read low 0.99 | S. cerevisiae deletion strains, locus YMR263W, strain SAP30, active compounds read low 0.921 | S. cerevisiae deletion strains, locus YMR307W, strain GAS1, active compounds read low 0.621 | S. cerevisiae deletion strains, locus YNL067W, strain RPL9B, active compounds read low 0.907 | S. cerevisiae deletion strains, locus YNL128W, strain TEP1, active compounds read low 0.991 | S. cerevisiae deletion strains, locus YNL153C, strain GIM3, active compounds read low 0.953 | S. cerevisiae deletion strains, locus YNL183C, strain NPR1, active compounds read low 0.95 | S. cerevisiae deletion strains, locus YNL209W, strain ssb2, active compounds read low 0.949 | S. cerevisiae deletion strains, locus YNL233W, strain BNI4, active compounds read low 0.89 | S. cerevisiae deletion strains, locus YNL248C, strain rpa49, active compounds read low 0.94 | S. cerevisiae deletion strains, locus YNL250W, strain rad50, active compounds read low 0.95 | S. cerevisiae deletion strains, locus YNL271C, strain bni1, active compounds read low 0.933 | S. cerevisiae deletion strains, locus YNL298W, strain CLA4, active compounds read low 0.92 | S. cerevisiae deletion strains, locus YNL322C, strain KRE1 (second series), active compounds read low 0.965 | S. cerevisiae deletion strains, locus YNL322C, strain KRE1, active compounds read low 0.981 | S. cerevisiae deletion strains, locus YNR049C, strain mso1, active compounds read low 0.977 | S. cerevisiae deletion strains, locus YNR052C, strain pop2, active compounds read low 0.963 | S. cerevisiae deletion strains, locus YOL006C, strain TOP1, active compounds read low 0.598 | S. cerevisiae deletion strains, locus YOL012C, strain htz1 1.13 | S. cerevisiae deletion strains, locus YOL147C, strain pex11, active compounds read low 0.951 | S. cerevisiae deletion strains, locus YOR001W, strain rrp6, active compounds read low 0.956 | S. cerevisiae deletion strains, locus YOR061W, strain CKA2, active compounds read low 0.979 | S. cerevisiae deletion strains, locus YOR069W, strain VPS5, active compounds read low 0.98 | S. cerevisiae deletion strains, locus YOR070C, strain gyp1, active compounds read low 0.935 | S. cerevisiae deletion strains, locus YOR080W, strain dia2, active compounds read low 0.996 | S. cerevisiae deletion strains, locus YOR083W, strain WHI5, active compounds read low 0.909 | S. cerevisiae deletion strains, locus YOR106W, strain vam3, active compounds read low 0.925 | S. cerevisiae deletion strains, locus YOR136W, strain idh2, active compounds read low 0.964 | S. cerevisiae deletion strains, locus YOR144C, strain elg1, active compounds read low 0.948 | S. cerevisiae deletion strains, locus YOR231W, strain MKK1, active compounds read low 0.982 | S. cerevisiae deletion strains, locus YOR265W, strain rbl2, active compounds read low 0.961 | S. cerevisiae deletion strains, locus YOR290C, strain snf2, active compounds read low 0.929 | S. cerevisiae deletion strains, locus YOR316C, strain cot1, active compounds read low 0.946 | S. cerevisiae deletion strains, locus YPL055C, strain LGE1, active compounds read low 0.827 | S. cerevisiae deletion strains, locus YPL078C, strain atp4, active compounds read low 0.914 | S. cerevisiae deletion strains, locus YPL106C, strain sse1, active compounds read low 0.92 | S. cerevisiae deletion strains, locus YPL240C, strain hsp82, active compounds read low 0.946 | S. cerevisiae deletion strains, locus YPL241C, strain CIN2, active compounds read low 0.969 | S. cerevisiae deletion strains, locus YPL256C, strain CLN2, active compounds read low 0.914 | S. cerevisiae deletion strains, locus YPR119W, strain clb2, active compounds read low 0.936 | S. cerevisiae deletion strains, locus YPR141C, strain kar3, active compounds read low 0.946 | S. cerevisiae deletion strains, locus YPR167C, strain met16, active compounds read low 0.948 | S. cerevisiae deletion strains, strain wtn01, active compounds read low 0.9 | S. cerevisiae strains, strain wild type, active compounds read low 0.948
